A word on the cell viability: it is a read-out of living cells in per cent, often relative to untreated cells.

Cell viability data for 17 compounds are collected here from the supplement of paper PMC3898565.

± gives the uncertainty stated by the source.
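Further: viable cell number estimated from Alamar Blue fluorescence read at 560/90, part of a single-dose primary screen of an FDA-approved drug library.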

The test system of the assay is U87. The experiment in a line: cell viability relative to vehicle control; higher = less growth inhibition (less active). Particulars: 10 µM; 72 h.
Take `C[C@]12C/C(=C/O)C(=O)C[C@@H]1CC[C@@H]1[C@@H]2CC[C@@]2(C)[C@H]1CC[C@]2(C)O` [Oxymetholone]: the cell viability worked out at 113 ± 2.5%.

As to `COc1ccc2[nH]cc(C3=CCNCC3)c2c1`, the cell viability was determined as 105 ± 2.3%.

As for `CNC1CC(c2ccc(Cl)c(Cl)c2)c2ccccc21` (configuration not stated) [Indatraline], the cell viability was 99.93 ± 0.57%.

Consider `C[N+]1(C)CCN(c2ccccc2)CC1`, for which the cell viability is 96.62 ± 0.74%.

Turning to `CCCCCCCCCOc1ccc2[nH]cc(CCN)c2c1` [5-Nonyloxytryptamine], the cell viability stood at 37.1 ± 1.2%.

Consider `COC(=O)N1CCN(C(=O)Cc2ccc(Cl)c(Cl)c2)C(CN2CCCC2)C1` (configuration not stated), for which the cell viability was determined as 105 ± 2.6%.

In the case of `CC(=O)O[C@H]1C[C@@H]2CC[C@@H]3[C@H](CC[C@@]4(C)[C@H]3C[C@H]([N+]3(C)CCCCC3)[C@@H]4OC(C)=O)[C@@]2(C)C[C@@H]1[N+]1(C)CCCCC1` [Pancuronium], the cell viability is 103.79 ± 0.081%.

As for `CC[C@@H]1C=CC=CC[C@H](C)[C@@H](O)[C@@H](C)C(=O)[C@H](C)[C@@H](O)[C@H](C)C(=O)[C@H](C)[C@@H](O)[C@H](C)C=CC(=O)O[C@H]2[C@@H](C)[C@@H](CC1)O[C@@]1(CC[C@@H](C)[C@@H](C[C@H](C)O)O1)[C@@H]2C`, the cell viability was 109 ± 11%.

`C[C@]12CC[C@H](O)CC1=CC[C@@H]1[C@@H]2CC[C@@]2(C)[C@H]1CC[C@]2(C)O`: the cell viability came to 127 ± 3.6%.

In the case of `CN1C(=O)CN=C(c2ccccc2)c2cc([N+](=O)[O-])ccc21` [Nimetazepam], the cell viability was determined as 108 ± 2.6%.

As for `C=C(C)[C@@H]1[C@H]2OC(=O)[C@@H]1[C@]1(O)C[C@H]3O[C@]34C(=O)O[C@H]2[C@]14C.CC(C)(O)[C@@H]1[C@H]2OC(=O)[C@@H]1[C@]1(O)C[C@H]3O[C@]34C(=O)O[C@H]2[C@]14C` [Picrotin - Picrotoxinin], the cell viability was 105 ± 1.3%.

Consider `Cc1ncc2n1-c1ccc(Cl)cc1C(c1ccccc1F)=NC2`, for which the cell viability was 102.2 ± 0.87%.

With `CC[C@]1(O)CC[C@H]2[C@@H]3CCC4=CCCC[C@@H]4[C@H]3CC[C@@]21C` [Ethylestrenol], the cell viability is 101.7 ± 0.91%.

As for `C[N+]1(CCC(C(N)=O)(c2ccccc2)c2ccccc2)CCCCC1`, the cell viability was determined as 102 ± 1.4%.

On to `CNCC(O)c1ccc(O)cc1` (configuration not stated), for which the cell viability was 107 ± 4.5%.

As for `Oc1cc2c(cc1O)[C@H]1c3ccccc3CN[C@@H]1CC2`, the cell viability worked out at 109 ± 1.4%.

Take `O=C1CN=C(c2ccccc2)c2cc([N+](=O)[O-])ccc2N1` [Nitrazepam]: the cell viability came to 103.3 ± 0.55%.
